The target in assay [1] is Androgen Receptor/SRC-1 Co-activator, AR (gene 367) (UniProt P10275). The assay is described as follows: OT_AR_ARSRC1_0960: Odyssey Thera (OT) 16-hour HEK293T Protein-Complementation Assay for Androgen Receptor/SRC-1 Co-activator (AID 2283353).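 Also: actives raise the signal above DMSO so potency reflects increased AR and SRC-1 complex.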 In a few lines:
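Interaction of AR with SRC-1 was followed by YFP fragment complementation in HEK293T cells after 16 h of dosing. Gain of nuclear-over-cytoplasmic 488 nm fluorescence against DMSO controls defined activity.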

For assay [2] the target is unchanged. The assay is described as follows: OT_AR_ARSRC1_0480: Odyssey Thera (OT) 8-hour HEK293T Protein-Complementation Assay for Androgen Receptor/SRC-1 Co-activator (AID 2283354).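 Also: hits raise the complementation signal above DMSO so AC50 marks enhancers.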 The essentials: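 HEK293T cells stably expressing AR and SRC-1 fused to Venus YFP fragments, imaged 8 h after dosing. Complementation fluorescence scored as nuclear/cytoplasmic ratio at 488 nm in at least 400 cells per image; gain fitted versus DMSO.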

Assay [3] addresses Estrogen receptor beta (Homo sapiens) (UniProt Q92731). The assay is described as follows: OT_ER_ERbERb_0480: Odyssey Thera (OT) 8-hour HEK293T Protein-Complementation Assay for Estrogen Receptor-beta/-beta Homodimer (AID 2283357).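 Also: active means signal gain over DMSO baseline.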 The essentials:
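Fluorescence intensity, nuclear for agonists and nuclear plus cytoplasmic for antagonists, was quantified by laser scanning cytometry versus vehicle after 8 h treatment. The cells were HEK293T stably carrying ER beta LBD fragment-complementation partners.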

Assay [4] addresses Estrogen receptor (Homo sapiens) + Estrogen receptor beta (Homo sapiens) (UniProt P03372+Q92731). Nature of the assay: OT_ER_ERaERb_1440: Odyssey Thera (OT) 24-hour HEK293T Protein-Complementation Assay for Estrogen Receptor-alpha/-beta Homodimer (AID 2283356).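 Also: heteromer of ER alpha and ER beta binding domains; hits raise reporter fluorescence and both agonists and antagonists give an increase.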 The essentials:
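Stable HEK293T PCA line, ERα LBD 310-547 + ERβ LBD 263-489 fused to reporter fragments; 24 h treatment; fluorescence read by laser scanning cytometry; positive fitting direction relative to DMSO.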

In assay [5] the target is Estrogen receptor (Homo sapiens) (UniProt P03372). The assay is described as follows: OT_ER_ERaERa_0480: Odyssey Thera (OT) 8-hour HEK293T Protein-Complementation Assay for Estrogen Receptor-alpha/-alpha Homodimer (AID 2283351).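 Also: rise in fluorescence from reassembled reporter fragments on ERα LBD homodimer in nucleus or whole cell.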 The essentials: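 Binding reporter in which dimerisation of ERα LBD (aa 310-547) fusions reconstitutes a fluorescent reporter in HEK293T cells. Compounds incubated 8 h; mean fluorescence intensity increase versus DMSO scored.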

Among the data in PubChem BioAssay (EPA / NIEHS) are outcome values, retold here.

Records with an inconclusive call do not appear. The source made the active and inactive calls. The calls were made as follows: active = hit-call score of the fitted dose curve at least 0.9, where 1 is the maximum; inconclusive = response in the unintended direction; inactive = score below 0.9.

Sequence of Estrogen receptor beta (Homo sapiens) (Q92731 whole entry, looked up, the tested form may be a part): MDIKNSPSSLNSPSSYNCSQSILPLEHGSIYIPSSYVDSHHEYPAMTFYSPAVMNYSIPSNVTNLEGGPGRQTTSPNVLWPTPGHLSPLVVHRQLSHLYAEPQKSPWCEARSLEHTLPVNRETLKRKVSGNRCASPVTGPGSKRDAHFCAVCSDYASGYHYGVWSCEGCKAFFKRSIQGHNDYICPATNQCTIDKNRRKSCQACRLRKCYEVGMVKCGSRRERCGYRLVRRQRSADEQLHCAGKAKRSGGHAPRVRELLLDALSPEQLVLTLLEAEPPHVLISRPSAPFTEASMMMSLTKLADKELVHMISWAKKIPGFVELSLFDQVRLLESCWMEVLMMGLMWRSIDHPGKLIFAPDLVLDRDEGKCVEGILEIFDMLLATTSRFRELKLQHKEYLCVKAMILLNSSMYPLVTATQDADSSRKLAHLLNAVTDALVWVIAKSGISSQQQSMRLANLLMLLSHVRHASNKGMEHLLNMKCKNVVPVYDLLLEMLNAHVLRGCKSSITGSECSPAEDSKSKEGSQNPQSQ
Sequence of Androgen Receptor/SRC-1 Co-activator, AR (gene 367) (P10275 whole entry, looked up, the tested form may be a part): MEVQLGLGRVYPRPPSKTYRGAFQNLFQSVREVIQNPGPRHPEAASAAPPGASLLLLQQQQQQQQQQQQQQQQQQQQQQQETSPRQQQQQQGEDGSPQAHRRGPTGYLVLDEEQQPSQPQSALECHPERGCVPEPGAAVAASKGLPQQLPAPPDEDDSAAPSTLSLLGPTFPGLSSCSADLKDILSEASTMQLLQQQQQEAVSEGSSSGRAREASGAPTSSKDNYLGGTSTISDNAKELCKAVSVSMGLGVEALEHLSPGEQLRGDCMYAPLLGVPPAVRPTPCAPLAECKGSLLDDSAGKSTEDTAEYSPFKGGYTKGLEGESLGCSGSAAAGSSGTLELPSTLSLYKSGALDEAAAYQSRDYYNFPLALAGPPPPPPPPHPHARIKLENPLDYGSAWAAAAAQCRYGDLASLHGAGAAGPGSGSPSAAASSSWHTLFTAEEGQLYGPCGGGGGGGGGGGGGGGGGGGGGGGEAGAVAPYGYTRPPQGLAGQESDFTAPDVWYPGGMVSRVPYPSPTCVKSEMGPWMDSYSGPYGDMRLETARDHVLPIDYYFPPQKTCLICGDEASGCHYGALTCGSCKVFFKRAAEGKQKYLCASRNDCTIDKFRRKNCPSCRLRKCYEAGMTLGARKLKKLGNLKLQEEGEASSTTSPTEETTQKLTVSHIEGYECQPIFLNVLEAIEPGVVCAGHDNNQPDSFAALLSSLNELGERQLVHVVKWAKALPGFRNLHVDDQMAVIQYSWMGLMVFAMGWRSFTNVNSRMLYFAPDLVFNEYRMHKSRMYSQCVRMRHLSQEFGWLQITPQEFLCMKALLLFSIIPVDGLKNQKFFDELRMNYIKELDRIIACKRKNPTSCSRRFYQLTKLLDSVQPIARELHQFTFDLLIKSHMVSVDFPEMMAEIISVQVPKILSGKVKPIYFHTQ
Sequence of Estrogen receptor (Homo sapiens) + Estrogen receptor beta (Homo sapiens) (P03372 whole entry, looked up, the tested form may be a part): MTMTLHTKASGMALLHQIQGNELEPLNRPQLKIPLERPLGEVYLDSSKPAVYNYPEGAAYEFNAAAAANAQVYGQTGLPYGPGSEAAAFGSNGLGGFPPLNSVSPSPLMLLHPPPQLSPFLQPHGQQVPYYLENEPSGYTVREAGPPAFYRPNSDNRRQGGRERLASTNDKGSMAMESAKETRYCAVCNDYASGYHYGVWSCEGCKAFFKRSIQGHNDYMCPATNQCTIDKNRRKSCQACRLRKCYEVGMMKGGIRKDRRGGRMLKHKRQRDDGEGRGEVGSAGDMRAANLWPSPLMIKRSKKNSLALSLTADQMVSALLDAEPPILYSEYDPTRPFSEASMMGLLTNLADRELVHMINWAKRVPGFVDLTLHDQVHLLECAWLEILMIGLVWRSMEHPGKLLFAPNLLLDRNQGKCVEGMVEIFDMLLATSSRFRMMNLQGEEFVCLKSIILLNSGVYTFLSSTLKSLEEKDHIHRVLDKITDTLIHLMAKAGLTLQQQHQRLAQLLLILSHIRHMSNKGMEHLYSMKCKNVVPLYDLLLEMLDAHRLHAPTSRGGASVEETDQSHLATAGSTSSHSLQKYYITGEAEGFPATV
Sequence of Estrogen receptor (Homo sapiens) + Estrogen receptor beta (Homo sapiens) (Q92731 whole entry, looked up, the tested form may be a part): as the sequence (Q92731 whole entry, looked up, the tested form may be a part) above
Sequence of Estrogen receptor (Homo sapiens) (P03372 whole entry, looked up, the tested form may be a part): as the sequence (P03372 whole entry, looked up, the tested form may be a part) above

Regarding `CCCCC(CC)COC(=O)c1ccc(C(=O)OCC(CC)CCCC)cc1` (configuration not stated), the compound was called inactive in assay [1] and in assay [2].

Regarding `NC(=O)NO`, the call in assay [3] was inactive.

As to `CCCC(=O)OCC`, the outcome in assay [4] and in assay [3] was inactive.

As for `CC(O)CN(CCN(CC(C)O)CC(C)O)CC(C)O` (configuration not stated), the compound was called inactive in assay [3].

Take `CC(=O)OCCC(C)C`: the compound was called inactive in assay [3].

On to `CCCCCCCCO`, for which the outcome in assay [5], in assay [4] and in assay [3] was inactive.

On to `CC(C)(O)c1coc(S(=O)(=O)NC(=O)Nc2c3c(cc4c2CCC4)CCC3)c1`, for which the result in assay [3] was inactive.

For `COCCOCCOCCOC`, in assay [3], the compound was called inactive.
